Where a name gives a salt, the structure may show the parent alone. ± gives the standard deviation of the averaged measurements.
Columns and labels:
[1] = test system: Saccharomyces cerevisiae BY4741 SeMeCo community; test: mean cell size (pixel area) (pixels); higher = larger cells; conditions: 10 µM; 24 h; SM minimal medium
In short: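 The test system was a fluorescent Saccharomyces cerevisiae BY4741 community with four plasmids, each restoring one auxotrophy and carrying a fluorescent marker. Cells were grown for 24 h in SM medium with drug at a final 10 µM in 384-well plates, then fixed with paraformaldehyde and imaged by automated confocal microscopy for Harmony analysis of mean cell pixel area per well. Values represent the average of 3 replicates. Same SeMeCo high-content imaging drug screen: Selleck FDA-approved drugs at 10 µM, 24 h in SM medium, 384-well plates, 3 replicates.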

[2] = test system: Saccharomyces cerevisiae BY4741 SeMeCo community; test: z-score of prototroph abundance vs DMSO median; higher = larger share of this subpopulation than in DMSO controls; conditions: 10 µM; 24 h; SM minimal medium; subpopulation (auxotrophy): Prototroph
In short: (§1)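 Subpopulation abundance was reported as a z-score against the median of vehicle wells. The Saccharomyces cerevisiae BY4741 community, carrying four plasmids that each restored one auxotrophy and encoded a distinct fluorescent protein, was grown 24 h in minimal SM medium in 384-well plates holding library drugs at 10 µM final. Cells were paraformaldehyde-fixed and imaged by automated confocal microscopy, with single-auxotroph fluorescent strains used for thresholds and autofluorescence correction.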

[3] = test system: Saccharomyces cerevisiae BY4741 SeMeCo community; test: z-score of subpopulation abundance vs DMSO median, subpopulation auxotrophic for L; higher = larger share of this subpopulation than in DMSO controls; conditions: 10 µM; 24 h; SM minimal medium; subpopulation (auxotrophy): L
In short: as §1

[4] = test system: Saccharomyces cerevisiae BY4741 SeMeCo community; test: z-score of subpopulation abundance vs DMSO median, subpopulation auxotrophic for U; higher = larger share of this subpopulation than in DMSO controls; conditions: 10 µM; 24 h; SM minimal medium; subpopulation (auxotrophy): U
In short: as §1

[5] = test system: Saccharomyces cerevisiae BY4741 SeMeCo community; test: z-score of subpopulation abundance vs DMSO median, subpopulation auxotrophic for H; higher = larger share of this subpopulation than in DMSO controls; conditions: 10 µM; 24 h; SM minimal medium; subpopulation (auxotrophy): H
In short: as §1

[6] = test system: Saccharomyces cerevisiae BY4741 SeMeCo community; test: z-score of subpopulation abundance vs DMSO median, subpopulation auxotrophic for LU; higher = larger share of this subpopulation than in DMSO controls; conditions: 10 µM; 24 h; SM minimal medium; subpopulation (auxotrophy): LU
In short: as §1

[7] = test system: Saccharomyces cerevisiae BY4741 SeMeCo community; test: z-score of subpopulation abundance vs DMSO median, subpopulation auxotrophic for LM; higher = larger share of this subpopulation than in DMSO controls; conditions: 10 µM; 24 h; SM minimal medium; subpopulation (auxotrophy): LM
In short: as §1

[8] = test system: Saccharomyces cerevisiae BY4741 SeMeCo community; test: z-score of subpopulation abundance vs DMSO median, subpopulation auxotrophic for HM; higher = larger share of this subpopulation than in DMSO controls; conditions: 10 µM; 24 h; SM minimal medium; subpopulation (auxotrophy): HM
In short: as §1

[9] = test system: Saccharomyces cerevisiae BY4741 SeMeCo community; test: z-score of subpopulation abundance vs DMSO median, subpopulation auxotrophic for HU; higher = larger share of this subpopulation than in DMSO controls; conditions: 10 µM; 24 h; SM minimal medium; subpopulation (auxotrophy): HU
In short: as §1

[10] = test system: Saccharomyces cerevisiae BY4741 SeMeCo community; test: z-score of subpopulation abundance vs DMSO median, subpopulation auxotrophic for UM; higher = larger share of this subpopulation than in DMSO controls; conditions: 10 µM; 24 h; SM minimal medium; subpopulation (auxotrophy): UM
In short: as §1

[11] = test system: Saccharomyces cerevisiae BY4741 SeMeCo community; test: z-score of subpopulation abundance vs DMSO median, subpopulation auxotrophic for HL; higher = larger share of this subpopulation than in DMSO controls; conditions: 10 µM; 24 h; SM minimal medium; subpopulation (auxotrophy): HL
In short: as §1

[12] = test system: Saccharomyces cerevisiae BY4741 SeMeCo community; test: z-score of subpopulation abundance vs DMSO median, subpopulation auxotrophic for HLU; higher = larger share of this subpopulation than in DMSO controls; conditions: 10 µM; 24 h; SM minimal medium; subpopulation (auxotrophy): HLU
In short: as §1

[13] = test system: Saccharomyces cerevisiae BY4741 SeMeCo community; test: z-score of subpopulation abundance vs DMSO median, subpopulation auxotrophic for HLM; higher = larger share of this subpopulation than in DMSO controls; conditions: 10 µM; 24 h; SM minimal medium; subpopulation (auxotrophy): HLM
In short: as §1

[14] = test system: Saccharomyces cerevisiae BY4741 SeMeCo community; test: z-score of subpopulation abundance vs DMSO median, subpopulation auxotrophic for HUM; higher = larger share of this subpopulation than in DMSO controls; conditions: 10 µM; 24 h; SM minimal medium; subpopulation (auxotrophy): HUM
In short: as §1

[15] = test system: Saccharomyces cerevisiae BY4741 SeMeCo community; test: z-score of subpopulation abundance vs DMSO median, subpopulation auxotrophic for LUM; higher = larger share of this subpopulation than in DMSO controls; conditions: 10 µM; 24 h; SM minimal medium; subpopulation (auxotrophy): LUM
In short: as §1

[16] = test system: Saccharomyces cerevisiae BY4741 SeMeCo community; test: z-score of subpopulation abundance vs DMSO median, subpopulation auxotrophic for HLUM; higher = larger share of this subpopulation than in DMSO controls; conditions: 10 µM; 24 h; SM minimal medium; subpopulation (auxotrophy): HLUM
In short: as §1

[17] = test system: Saccharomyces cerevisiae BY4741 SeMeCo community; test: z-score of subpopulation abundance vs DMSO median, subpopulation auxotrophic for M; higher = larger share of this subpopulation than in DMSO controls; conditions: 10 µM; 24 h; SM minimal medium; subpopulation (auxotrophy): M
In short: as §1

| SMILES | mean cell size [1] | z-score of prototroph abundance [2] | z-score of subpopulation abundance [3] | z-score of subpopulation abundance [4] | z-score of subpopulation abundance [5] | z-score of subpopulation abundance [6] | z-score of subpopulation abundance [7] | z-score of subpopulation abundance [8] | z-score of subpopulation abundance [9] | z-score of subpopulation abundance [10] | z-score of subpopulation abundance [11] | z-score of subpopulation abundance [12] | z-score of subpopulation abundance [13] | z-score of subpopulation abundance [14] | z-score of subpopulation abundance [15] | z-score of subpopulation abundance [16] | z-score of subpopulation abundance [17] |
| --- | --- | --- | --- | --- | --- | --- | --- | --- | --- | --- | --- | --- | --- | --- | --- | --- | --- |
| CC[C@@]1(O)C(=O)OCc2c1cc1n(c2=O)Cc2cc3c(CN(C)C)c(O)ccc3nc2-1 [Topotecan HCl] | 12.5 ± 0.14 | 1.13 | 0.17 | -1.89 | 0.59 | -1.86 | 0.34 | 0.51 | -2.17 | -1.6 | 0.17 | -0.87 | 0.12 | -0.98 | -0.62 | -0.39 | – |
| COc1ccc(C(C)=O)c(O)c1 [Paeonol] | 12.4 ± 0.15 | -0.25 | – | 0.71 | 0.01 | – | – | -0.35 | 0.44 | – | -0.25 | -0.12 | -0.22 | – | -0.79 | 0.01 | -0.69 |
| CN(C)C[C@@H]1CCn2cc(c3ccccc32)C2=C(C(=O)NC2=O)c2cn(c3ccccc23)CCO1 | 12.64 ± 0.084 | -0.66 | 1.34 | 0.49 | 1.52 | 1.13 | 0.82 | 0.28 | -0.03 | -0.29 | 1.61 | 1.21 | 0.91 | -0.43 | 0.63 | 0.34 | – |
| CC(C)NC(=N)NC(=N)Nc1ccc(Cl)cc1 [Proguanil] | 12.3 ± 0.13 | – | -1.12 | 1.07 | -0.88 | – | 0.02 | 0.11 | – | 0.61 | -0.81 | -0.46 | – | -0.17 | -0.3 | -0.44 | 0.65 |
| C[C@H]1COc2c(C3(N)CC3)c(F)cc3c(=O)c(C(=O)O)cn1c23 [Pazufloxacin mesylate] | 12.5 ± 0.28 | -0.35 | – | 0.53 | 0.02 | – | -0.18 | -0.36 | 0.48 | – | -0.07 | 1.38 | -0.08 | -0.08 | -0.3 | 0.08 | -0.46 |
| CCCCCCCCCC(=O)N[C@@H](Cc1c[nH]c2ccccc12)C(=O)N[C@H](CC(N)=O)C(=O)N[C@@H](CC(=O)O)C(=O)N[C@@H]1C(=O)NCC(=O)N[C@@H](CCCN)C(=O)N[C@@H](CC(=O)O)C(=O)N[C@H](C)C(=O)N[C@@H](CC(=O)O)C(=O)NCC(=O)N[C@H](CO)C(=O)N[C@@H]([C@H](C)CC(=O)O)C(=O)N[C@@H](CC(=O)c2ccccc2N)C(=O)O[C@@H]1C [Daptomycin] | – | -0.94 | – | -1.42 | 1.36 | – | 1.51 | 1.93 | 0.29 | -0.81 | – | 1.3 | 0.48 | 0.77 | 1.02 | -0.99 | 0.17 |
| NCC[C@H](O)C(=O)N[C@@H]1C[C@H](N)[C@@H](O[C@H]2O[C@H](CN)[C@@H](O)[C@H](O)[C@H]2O)[C@H](O)[C@H]1O[C@H]1O[C@H](CO)[C@@H](O)[C@H](N)[C@H]1O [Amikacin disulfate] | 11.9 ± 0.14 | 0.25 | – | 0.78 | -0.3 | – | -0.17 | -1.21 | -0.01 | 0.57 | -0.25 | 0.12 | – | -0.51 | -0.03 | 0.42 | -0.8 |
| O=C(O)c1cc(-c2ccc(F)cc2F)ccc1O [Diflunisal] | 13.1 ± 0.14 | 3.54 | – | -2.37 | -1.33 | – | -1.23 | -1.55 | -2.05 | -3.18 | -0.87 | -0.75 | -0.45 | -2.64 | -1.08 | -0.39 | -2.15 |
| Fc1ccc([C@@H]2CCNC[C@H]2COc2ccc3c(c2)OCO3)cc1 [Paroxetine mesylate] | 12.1 ± 0.27 | 0.14 | – | 0.96 | -0.34 | – | -0.87 | -0.77 | -0.22 | 0.67 | -0.67 | 0 | 0.34 | -0.17 | – | – | -0.51 |
| NC(=O)N1c2ccccc2CC(=O)c2ccccc21 [Oxcarbazepine] | 12.4 ± 0.25 | 0.37 | -0.68 | 0.16 | -0.49 | -0.37 | 0.14 | 0 | 0.16 | 0.07 | -0.1 | -0.11 | -1.13 | 0.19 | 0.55 | 0.1 | – |
| CCCCCCCCN=C(N)NC(N)=NCc1ccc(Cl)c(Cl)c1 [Olanexidine Hydrochloride semihydrate] | 9.82 ± 0.35 | -19.3 | -3.44 | -3.91 | 4.73 | 2.95 | -0.77 | 13.8 | 5.71 | 12.2 | 11.1 | 5.73 | 72.9 | 34.7 | 21.6 | 213 | – |
| CC(C)C(=O)Oc1ccc(CO)cc1[C@H](CCN(C(C)C)C(C)C)c1ccccc1 [Fesoterodine Fumarate] | 12.3 ± 0.21 | 0.94 | -0.39 | 0.1 | -1.08 | -0.25 | -0.9 | -0.41 | -0.72 | -0.82 | -0.27 | -0.16 | -1 | -0.72 | -0.22 | -1.13 | – |
| CCCCCOc1ccc(-c2ccc(-c3ccc(C(=O)N[C@H]4C[C@@H](O)[C@@H](O)NC(=O)[C@@H]5[C@@H](O)[C@@H](C)CN5C(=O)[C@H]([C@@H](C)O)NC(=O)[C@H]([C@H](O)[C@@H](O)c5ccc(O)cc5)NC(=O)[C@@H]5C[C@@H](O)CN5C(=O)[C@H]([C@@H](C)O)NC4=O)cc3)cc2)cc1 | 12.6 ± 0.25 | -14.8 | 4.48 | 0.13 | 25 | 5.21 | 1.2 | 0.97 | 17.2 | 1.54 | – | 21.5 | 42 | 25.3 | 9.08 | 76 | – |
| CC1(C)S[C@@H]2[C@H](NC(=O)[C@H](N)c3ccccc3)C(=O)N2[C@H]1C(=O)OCOC(=O)[C@@H]1N2C(=O)C[C@H]2S(=O)(=O)C1(C)C [Sultamicillin] | 12.26 ± 0.082 | -1.74 | 1.05 | 0.83 | 1.56 | 0.83 | 0.38 | 0.78 | 2.39 | 0.83 | 2.28 | 1.83 | 1.63 | 1.4 | 1.13 | 0.86 | – |
| CCN(CC)CC#CCOC(=O)C(O)(c1ccccc1)C1CCCCC1 (configuration not stated) [Oxybutynin chloride] | 12.57 ± 0.03 | 1.15 | -0.83 | -0.51 | -0.41 | -1.2 | -0.32 | 0.06 | -0.4 | -1.11 | -0.93 | -0.57 | -0.24 | -0.97 | -0.46 | -0.26 | – |
| COc1cc2c(cc1OC)[C@@H]1Cc3ccc(OC)c(OC)c3CN1CC2 [Rotundine] | 12.5 ± 0.15 | -0.12 | – | – | 0.05 | – | -0.15 | -0.02 | 0.17 | – | – | 0.67 | -0.41 | – | -0.04 | 0.13 | 0.07 |
